# Results from PubChem BioAssay (Tox21).
# Several values for one entry are separate records, joined by “and”; a condition that tells them apart may be missing. Identical values can stand only once. Inconclusive results are not listed. Where a call stands in place of a potency, no number is given. Where a structure was tested more than once in an assay, its records may differ in their call. Activity calls are given as the source filed them. Unless noted, calls come from the whole dose curve.
# Legend:
# [1] = Nuclear factor erythroid 2-related factor 2/antioxidant responsive element (Nrf2/ARE) small molecule agonists: qHTS cell viability counter screen in human keratinocytes (AID 1919968; active = well fitted curve in the direction sought with a large enough effect in the repeat runs; an effect the other way counts as inactive or inconclusive; note: nearly all actives have a fitted effect of over 55% in size; note: potency is the fitted concentration of half-maximal effect)
# Outline: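 Stably transfected HaCaT (KeratinoSens), 1,500/well. Test agents in DMSO were applied for 23 h, 37 C/5% CO2. CellTiter-Fluor was incubated 1 h before the fluorescence read.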
# [2] = Nuclear factor erythroid 2-related factor 2/antioxidant responsive element (Nrf2/ARE) small molecule agonists: luciferase reporter gene qHTS assay in human keratinocytes (AID 1919969); note: nearly all actives have a fitted effect of over 35% in size
# [3] = target: Gonadotropin-releasing hormone receptor (Homo sapiens) (UniProt P30968); assay: Human gonadotropin-releasing hormone receptor (GnRHR) small molecule agonists, calcium flux assay in GnRHR-HEK293 cells (AID 1920063); note: nearly all actives have a fitted effect of over 35% in size
# Sequence of Gonadotropin-releasing hormone receptor (Homo sapiens) (P30968 whole entry, looked up): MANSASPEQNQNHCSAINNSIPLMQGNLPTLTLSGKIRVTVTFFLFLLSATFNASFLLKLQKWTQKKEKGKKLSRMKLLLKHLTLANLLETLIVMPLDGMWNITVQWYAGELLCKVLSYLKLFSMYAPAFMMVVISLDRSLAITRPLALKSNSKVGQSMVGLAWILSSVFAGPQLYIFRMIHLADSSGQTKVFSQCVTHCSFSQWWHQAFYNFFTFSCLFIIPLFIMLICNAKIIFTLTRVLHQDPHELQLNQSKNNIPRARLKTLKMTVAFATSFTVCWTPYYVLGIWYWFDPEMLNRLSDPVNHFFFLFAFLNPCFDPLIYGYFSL
# Outline: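 Stable human GnRHR HEK293 line. 18 h plating, then calcium dye for 1 h at 37 C. Agonist-mode compound addition from DMSO stocks; fluorescence monitored 3 min.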
# [4] = target: KiSS-1 receptor (Homo sapiens) (UniProt Q969F8); assay: Human kisspeptin (KISS1R) small molecule agonists, calcium flux assay in KISS1R-HEK293 cells (AID 1920064; active = well fitted curve in the direction sought with a large enough effect in the repeat runs; an effect the other way counts as inactive or inconclusive)
# Sequence of KiSS-1 receptor (Homo sapiens) (Q969F8 whole entry, looked up): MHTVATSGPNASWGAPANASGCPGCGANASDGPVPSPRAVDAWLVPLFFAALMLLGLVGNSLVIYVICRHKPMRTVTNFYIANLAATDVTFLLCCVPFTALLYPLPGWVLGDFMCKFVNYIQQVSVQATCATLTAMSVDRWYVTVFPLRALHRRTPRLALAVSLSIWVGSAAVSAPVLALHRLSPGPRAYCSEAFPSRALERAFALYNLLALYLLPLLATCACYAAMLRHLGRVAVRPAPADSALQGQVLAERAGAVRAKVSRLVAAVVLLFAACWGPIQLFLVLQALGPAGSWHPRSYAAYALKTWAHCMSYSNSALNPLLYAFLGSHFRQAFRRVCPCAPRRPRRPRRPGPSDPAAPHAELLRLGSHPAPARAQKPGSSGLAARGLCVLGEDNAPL
# Outline: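 After overnight (18 h) culture at 37 C/5% CO2, human KISS1R-HEK293 cells received calcium dye for 1 h, then test compound; emission at 540 nm (excitation 480 nm) was tracked for 3 min.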
# [5] = G protein-coupled receptor (GPCR) small molecule agonists, calcium flux assay: HEK293 wild type cell line counter screen (AID 1920065)
# Outline: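 Following 18 h incubation at 37 C/5% CO2, plates got calcium dye for 1 h; compounds, ATP or DMSO were then pinned in and fluorescence followed kinetically (480/540 nm).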
# [6] = p53 small molecule agonists, cell-based qHTS assay with human liver microsomes (AID 1963577)
# Outline: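 p53RE-bla reporter cells were pre-incubated 5 h at 37 C, then treated with compounds plus human liver microsomes (0.5 mg/mL final) and NADPH (0.5 mg/mL final) for 16 h at 37 C. Beta-lactamase activity was read by LiveBLAzer fluorescence after 2 h at room temperature.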
# [7] = p53 small molecule agonists, cell-based qHTS assay with rat liver microsomes (AID 1963578)
# Outline: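 p53RE-bla cells were exposed to compounds together with rat liver microsomes (0.5 mg/mL final) and NADPH (0.5 mg/mL final) for 16 h at 37 C, then read by LiveBLAzer beta-lactamase fluorescence after 2 h at room temperature.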
# [8] = p53 small molecule agonists, cell-based qHTS assay with human liver microsomes: qHTS cell viability counter screen (AID 1963579); note: nearly all actives have a fitted effect of over 45% in size; note: potency is the fitted concentration of half-maximal effect
# Outline: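 p53RE-bla cells (4,000/well) were pre-incubated 5 h at 37 C, then given compounds in DMSO plus human liver microsomes (0.5 mg/mL final) and NADPH (0.5 mg/mL final) for 16 h at 37 C. Viability was read by CellTiter-Glo luminescence.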
# [9] = p53 small molecule agonists, cell-based qHTS assay (AID 1963582; active = well fitted activation curve with a large enough effect in the signal ratio in the repeat runs, not every such curve was filed as active; the % refers to the signal ratio)
# Outline: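 Measured: fluorescence from cleaved LiveBLAzer substrate. System: p53RE-bla cells, 16 h compound treatment at 37 C, 2 h substrate step at room temperature.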
# [10] = target: 5-hydroxytryptamine receptor 2A (Homo sapiens) (UniProt P28223); assay: 5-hydroxytryptamine receptor 2A (HTR2A) small molecule antagonists, cell-based qHTS assay (AID 1963586); note: nearly all actives have a fitted effect of over 45% in size
# Sequence of 5-hydroxytryptamine receptor 2A (Homo sapiens) (P28223 whole entry, looked up): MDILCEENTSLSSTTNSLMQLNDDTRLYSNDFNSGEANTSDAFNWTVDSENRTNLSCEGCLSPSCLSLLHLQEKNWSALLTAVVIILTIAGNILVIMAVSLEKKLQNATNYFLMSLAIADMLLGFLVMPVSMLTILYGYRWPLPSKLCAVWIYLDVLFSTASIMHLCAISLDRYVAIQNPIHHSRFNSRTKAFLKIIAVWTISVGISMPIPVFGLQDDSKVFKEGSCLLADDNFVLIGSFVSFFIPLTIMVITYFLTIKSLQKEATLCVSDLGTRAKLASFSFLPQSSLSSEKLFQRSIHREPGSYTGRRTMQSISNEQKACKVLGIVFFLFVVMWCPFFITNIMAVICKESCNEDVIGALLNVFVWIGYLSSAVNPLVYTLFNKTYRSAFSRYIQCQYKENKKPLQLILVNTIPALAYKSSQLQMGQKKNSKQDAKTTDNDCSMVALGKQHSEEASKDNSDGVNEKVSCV
# Outline: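 CHO cells stably expressing human HTR2A were plated for 18 h at 37 C, then loaded with calcium dye for 1 h. Compounds were preincubated 5 min at room temperature before DOI (4 nM solution) was added. Kinetic fluorescence was read for 3 min.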
# [11] = target: 5-hydroxytryptamine receptor 2A (Homo sapiens) (UniProt P28223); assay: 5-hydroxytryptamine receptor 2A (HTR2A) small molecule agonists, cell-based qHTS assay (AID 1963587); note: nearly all actives have a fitted effect of over 30% in size
# Outline: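 HTR2A-CHO cells, plated 18 h at 37 C/5% CO2, dye-loaded 1 h at 37 C; compounds in DMSO added by pin tool (agonist mode). Intracellular calcium flux read as kinetic fluorescence on FDSS over 2 min at 1 s intervals.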
# [12] = target: Muscarinic acetylcholine receptor M1 (Homo sapiens) (UniProt P11229); assay: Cholinergic receptor muscarinic 1 (CHRM1) small molecule antagonists, cell-based qHTS assay (AID 1963588); note: nearly all actives have a fitted effect of over 40% in size
# Sequence of Muscarinic acetylcholine receptor M1 (Homo sapiens) (P11229 whole entry, looked up): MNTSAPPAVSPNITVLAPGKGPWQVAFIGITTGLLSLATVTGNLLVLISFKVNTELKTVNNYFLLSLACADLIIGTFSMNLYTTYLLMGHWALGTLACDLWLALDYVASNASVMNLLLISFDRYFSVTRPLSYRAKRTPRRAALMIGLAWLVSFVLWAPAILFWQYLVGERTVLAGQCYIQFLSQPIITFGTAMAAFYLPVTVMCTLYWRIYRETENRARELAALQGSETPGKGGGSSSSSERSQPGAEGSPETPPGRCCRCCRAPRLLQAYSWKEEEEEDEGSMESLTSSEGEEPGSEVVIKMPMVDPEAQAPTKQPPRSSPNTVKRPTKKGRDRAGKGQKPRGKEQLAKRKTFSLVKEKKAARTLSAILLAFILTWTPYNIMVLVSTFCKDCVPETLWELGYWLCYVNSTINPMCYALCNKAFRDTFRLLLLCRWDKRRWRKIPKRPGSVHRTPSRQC
# Outline: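 Compounds were tested at 15 concentrations in three independent runs. Dye-loaded CHRM1-CHO cells were exposed 5 min at room temperature before stimulation by acetylcholine added at 50nM. Intracellular calcium was read kinetically on FDSS for 3 min.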
# [13] = target: Muscarinic acetylcholine receptor M1 (Homo sapiens) (UniProt P11229); assay: Cholinergic receptor muscarinic 1 (CHRM1) small molecule agonists, cell-based qHTS assay (AID 1963589); note: nearly all actives have a fitted effect of over 35% in size
# Outline: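 Kinetic fluorescence (1 s intervals) of calcium-sensitive dye in human M1 CHO cells after compound addition; cells pre-incubated 18 h at 37 C/5% CO2 and dye-loaded 1 h.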
# [14] = cAMP Responsive Elements (CRE) small molecule agonists, cell-based qHTS assay (AID 1963590)
# Outline: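 Test agents in DMSO were incubated 3 h at 37 C/5% CO2 with CRE-bla HEK 293T cells seeded 18 h earlier; LiveBLAzer B/G FRET substrate was added and read after 2 h at room temperature.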
# [15] = cAMP Responsive Elements (CRE) small molecule antagonists, cell-based qHTS assay (AID 1963591; active = well fitted inhibition curve with a large enough effect in the signal ratio in the repeat runs, not every such curve was filed as active; the % refers to the signal ratio)
# Outline: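 Reporter line CRE-bla HEK 293T in dialyzed-FBS DMEM; cells preincubated 18 h, treated 3 h with compound plus NKH477 (0.25 uM final); LiveBLAzer FRET, 2 h RT.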
# [16] = target: D(2) dopamine receptor (Homo sapiens) (UniProt P14416); assay: Dopamine D2 receptor (DRD2) small molecule agonists, cell-based qHTS assay (AID 1963594); note: nearly all actives have a fitted effect of over 35% in size
# Sequence of D(2) dopamine receptor (Homo sapiens) (P14416 whole entry, looked up): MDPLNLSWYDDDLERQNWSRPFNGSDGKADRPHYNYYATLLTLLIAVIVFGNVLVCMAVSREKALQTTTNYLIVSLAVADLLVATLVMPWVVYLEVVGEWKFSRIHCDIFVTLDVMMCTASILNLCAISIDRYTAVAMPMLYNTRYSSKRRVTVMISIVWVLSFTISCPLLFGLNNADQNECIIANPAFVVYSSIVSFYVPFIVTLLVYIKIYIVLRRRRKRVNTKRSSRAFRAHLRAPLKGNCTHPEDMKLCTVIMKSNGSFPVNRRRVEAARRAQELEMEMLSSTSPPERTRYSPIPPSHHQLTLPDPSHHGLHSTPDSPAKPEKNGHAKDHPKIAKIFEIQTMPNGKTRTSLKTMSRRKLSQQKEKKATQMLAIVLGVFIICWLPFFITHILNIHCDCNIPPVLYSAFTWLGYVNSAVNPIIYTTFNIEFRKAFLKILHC
# Outline: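 HEK293 cells stably expressing DRD2 were cultured 24 h at 37 C, then given Ro20-1724 (0.1 mM final) and compounds for 10 min at room temperature. NKH477 (200nM) was then added for 30 min. cAMP was read by HTRF.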
# [17] = target: D(2) dopamine receptor (Homo sapiens) (UniProt P14416); assay: Dopamine D2 receptor (DRD2) small molecule antagonists, cell-based qHTS assay (AID 1963595; active = well fitted inhibition curve with a large enough effect in the signal ratio in the repeat runs, with a control signal flat; the % refers to the signal ratio)
# Outline: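 Antagonist mode in DRD2-HEK293 cells: after compound addition with 0.1 mM Ro20-1724, cells received quinpirole (12 nM) and NKH477 (200 nM) for 30 min at room temperature; HTRF cAMP read after 1 h detection.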
# [18] = p53 small molecule agonists, cell-based qHTS assay: qHTS cell viability counter screen (AID 1963581); note: nearly all actives have a fitted effect of over 45% in size
# Outline: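 qHTS counter screen: 16 h compound exposure at 37 C of p53RE-bla HCT-116 cells (4,000 per well, seeded 5 h prior), cell viability by ATP luminescence.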
# [19] = target: Beta-2 adrenergic receptor (Homo sapiens) (UniProt P07550); assay: Adrenergic beta2 receptor (ADRB2) small molecule antagonists, cell-based qHTS assay (AID 1963592); note: series mostly up to about 92 µM; nearly all actives have a fitted effect of over 50% in size
# Sequence of Beta-2 adrenergic receptor (Homo sapiens) (P07550 whole entry, looked up): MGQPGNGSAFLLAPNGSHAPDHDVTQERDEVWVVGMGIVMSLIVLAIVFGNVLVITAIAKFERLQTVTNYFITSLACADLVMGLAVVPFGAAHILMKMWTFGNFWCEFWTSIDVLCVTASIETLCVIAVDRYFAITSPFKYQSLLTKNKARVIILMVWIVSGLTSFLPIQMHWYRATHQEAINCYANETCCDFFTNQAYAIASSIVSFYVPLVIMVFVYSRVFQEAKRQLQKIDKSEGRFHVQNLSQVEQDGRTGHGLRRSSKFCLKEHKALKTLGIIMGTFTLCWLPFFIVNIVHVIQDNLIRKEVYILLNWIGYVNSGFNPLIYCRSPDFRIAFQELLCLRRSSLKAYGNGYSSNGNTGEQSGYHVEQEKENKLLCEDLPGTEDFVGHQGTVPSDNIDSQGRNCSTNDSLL
# Outline: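 Assay format: CHO-ADRB2 cells, 18-20hr seeding at 37C/5% CO2, then compound plus 1nM isoproterenol agonist mix for 0.5hr RT. Homogeneous time-resolved fluorescence cAMP detection after 1hr, expressed as 665/615 nm ratio.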
# [20] = p53 small molecule agonists, cell-based qHTS assay with rat liver microsomes: qHTS cell viability counter screen (AID 1963580); note: nearly all actives have a fitted effect of over 45% in size
# Outline: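 Luminescent ATP readout (CellTiter-Glo, 30 min at room temperature) reports viability of p53RE-bla HCT-116 cells after 16 h at 37 C with test compounds under metabolic activation by rat liver microsomes and NADPH at 0.5 mg/mL final each.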
SMILES,Potency [1],Potency [2],Potency [3],Potency [4],Potency [5],Potency [6],Potency [7],Potency [8],Potency [9],Potency [10],Potency [11],Potency [12],Potency [13],Potency [14],Potency [15],Potency [16],Potency [17],Potency [18],Potency [19],Potency [20]
c1ccc(N=Nc2ccccc2)cc1,inactive,inactive,inactive,inactive,inactive,inactive,inactive,inactive,inactive,inactive,inactive,inactive,inactive,inactive,inactive,inactive,inactive,,,
Nc1nc(N)nc(Cl)n1,inactive,inactive,inactive,inactive,inactive,inactive,inactive,inactive,inactive,inactive,inactive,inactive,inactive,inactive,,inactive,inactive,inactive,inactive,
Cc1ccc(Cl)c(O)c1,inactive,inactive,inactive,inactive,inactive,inactive,inactive,inactive,inactive,inactive,inactive,inactive,inactive,inactive,inactive,inactive,inactive,inactive,inactive,
CCOc1ccc(N)cc1,inactive,inactive,inactive,inactive,inactive,inactive,inactive,inactive,inactive,inactive,inactive,inactive,inactive,inactive,,inactive,inactive,inactive,inactive,
CC(C)CC(C)(c1ccc(O)cc1)c1ccc(O)cc1,27.4 µM (active) and 38.6 µM (active),inactive,inactive,inactive,inactive,inactive,inactive,inactive and 36.3 µM (active),inactive,,inactive,inactive,inactive,,,inactive,,inactive,inactive,
O=C(O)C(Cl)(Cl)Cl,inactive,inactive,inactive,inactive,inactive,inactive,inactive,inactive,inactive,,,,,inactive,inactive,inactive,inactive,inactive,inactive,
O=C(O)C(Br)Br,inactive,inactive,inactive,inactive,inactive,inactive,inactive,,inactive,inactive,inactive,inactive,inactive,inactive,inactive,inactive,inactive,inactive,inactive,inactive
C1CC2OC2CC1C1CO1 (stereo not given),inactive,inactive,inactive,inactive,inactive,inactive,inactive,,inactive,inactive,inactive,inactive,inactive,inactive,inactive,inactive,inactive,inactive,inactive,inactive
